We go through 40 sequences from the OligoGym collection.
Further: reference of the scale not given here.

The first assay concerns the target KCND2. The assay can be described thus: pooled miR-30 sensor sort-seq; sequence = guide strand. The following applies: shRNA.
The sequence TTGTGTCGTCGTGAACAGCAGG yielded a sensor-assay potency score (higher = more potent) of -0.722.

Turning to ATTAACAGTTGCAACTTCCATG, the sensor-assay potency score (higher = more potent) was -0.92.

The sequence TTAAAGATCCTGAAGACCCGGA showed a sensor-assay potency score (higher = more potent) of 0.918. On the same count and under the same terms, the result for TTTGTCTGCTCGTTGATTCTGG reads -0.31; that for TTGTCTGTCATCACCAGCCCAA, -0.744. Consider TTGTATACTACCTTGATGGCTT, for which the sensor-assay potency score (higher = more potent) stood at 0.674. Still for that read-out and setting: the result for TTGTTCGTCCACAAACTCGTGA reads -0.0668; that for TTCTGAGGCACAACTCTTCAGT, -0.605; that for TTGTACTCCTCATAACAGCAGT, -0.753. Still for that read-out and setting: the result for TAGAACACCAGGGCCATCGTGC reads -0.481.

The target of the next assay is KCNE1. Described as above. The following applies: shRNA.
TTTTCAACGACATAGCACGACC had a sensor-assay potency score (higher = more potent) of -1.08. Take TAGAGAAACAGTGAAACAGTGT: the sensor-assay potency score (higher = more potent) came to 0.334. Still for that read-out and setting: for TCAACGACATAGCACGACCTGT the value was -0.979; for TTCGAGTGCTCCAGCTTCTTGG, -0.829. The sequence TTGTCCTTCTCTTGCCAGGCAT had a sensor-assay potency score (higher = more potent) of -1.07.

TTTAGAGAAACAGTGAAACAGT: the sensor-assay potency score (higher = more potent) was -0.257. Same read-out and setting: the result for TCGATGTAGACGTTGAATGGGT reads -0.608. Same read-out and setting: the result for TTCTTGGAGCGGATGTAGCTCA reads -0.819; that for TTGTTCTATGGCCAGATGGTTT, -1.5; that for TCCAGCTTGCCGTCACTGCTGC, -1.06.

On to TTGCCAGGCATCGGACTCGATG, for which the sensor-assay potency score (higher = more potent) is -1.64. The same measure, in the same setting: the result for TCGGACTCGATGTAGACGTTGA reads -0.164.

A further assay concerns the target KCNH5. Described as above. The following applies: shRNA.
For TTACATATCAAAATCCATGTGT, the sensor-assay potency score (higher = more potent) was 0.412. The same measure, in the same setting: for TATACAAGCAATATCTATGTTT the value was -0.652; for TTGAACTTCTGGAAGAGCTTTC, -0.184; for TAGAGTTTTAGGAAGTCCCGTA, -0.0513. The same measure, in the same setting: for TTCGTGTTTGACTTCCTGCAGT the value was -0.357; for TTGAACAACGTAATATCCTTGA, 0.815. On to TTCCACTGTCACAAGAATCTGT, for which the sensor-assay potency score (higher = more potent) came out at 0.6. On the same count and under the same terms, the result for TTTGAACAACGTAATATCCTTG reads -0.17; that for TTTTCTTGTACAGAAGAACTTC, 0.0958; that for TTTCTTCACATCACTGATCTTA, 0.0331. The same measure, in the same setting: the result for TAAACAAGACAGCAGATCGATC reads -1.19; that for TGAGACACTAAAAATATCCTGA, 0.518.

The next assay addresses KCNJ11. The assay is described as above. The following applies: shRNA.
The sequence TACAATGGGCACAAAGCGCTGG registered a sensor-assay potency score (higher = more potent) of 0.352. The same measure, in the same setting: the result for TTTGACGGTGTTGCCAAACTTG reads -0.73. TTGGAGTAGTCCACAGAGTAAC yielded a sensor-assay potency score (higher = more potent) of -1.69. Same read-out and setting: for TAGCATAGTGACAAGTGCCTTG the value was 0.123; for TAGTCCACAGAGTAACGTCCGT, -0.814; for ACATGGTAGATGATCAGCGGGG, -0.798.
